Assay outcomes deposited in PubChem BioAssay by National Center for Advancing Translational Sciences (NCATS).
HCV inh – inhibitors of hepatitis C virus infection; hit rate 3.4% among 340,000; Potency, µM (top dose mostly 41.8 µM), hits mostly inhibitors; AID 651820; Huh7.5.1 HCVcc-Cre infection, luciferase reporter, 44 h
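Whole-lifecycle infectious HCVcc-Cre system; cells 1,000/well, compound then virus (~0.5 moi) added 4 h after plating, 44 h culture. Luciferase read 15 sec following 15 min substrate incubation, room temp.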
HCMV inh – human cytomegalovirus inhibition; HFF cells, HCMV-luciferase reporter, 72 h; hits give low values; activity change, negative = inhibition, % at 57.5 µM; hit rate 4.5% among 410,000; in the data active means activity change below about -60%; inconclusive means no clear call, values can overlap the other calls; inactive means above about -39%
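HFF cells seeded 16 h at 37C, treated with compounds, infected with luciferase-reporter HCMV at MOI 1 PFU/cell; luciferase read at 72 h post infection, normalized to buffer-only and Salinomycin controls.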
Pf growth 96h – inhibits malaria parasite growth, 96 h; hit rate 6.9% among 320,000; P. falciparum luciferase reporter growth, 96 h; Potency, µM (doses to about 28.7 µM), actives largely listed as inhibitors; AID 504834
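Erythrocytes infected with luciferase-expressing P. falciparum were dispensed at 2% hematocrit and 0.05% parasitemia (final), then incubated with compounds 96 hours at 37 C in 5% CO2. Luminescence after detection reagent addition reported growth.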
Pf growth 48h – inhibits P. falciparum growth in the first generation, 48 h. P. falciparum luciferase growth in erythrocytes, 48 h. Potency, µM (top dose mostly 28.7 µM), actives largely listed as inhibitors. hit rate 5.9% among 310,000
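Compounds are pin-transferred into medium, infected erythrocytes (2% hematocrit, 0.1% parasitemia final) are added, and plates sit one parasite generation at 37 C in 5% CO2. Detection reagent is then added and luminescence measured.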
Of the large screens only hits and unclear results are named; the others gave an inactive call. An excerpt weighted towards active compounds, which were near 13% of everything screened. Unless noted, the call rests on the fitted dose curve; in most records, active means well fitted inhibition curve with a large enough effect; inconclusive means small, poorly fitted or top-dose-only effect, or another doubt; inactive means no such curve, though single readings can be large or run the other way.

CCOC(=O)c1cccc(N2C(=O)C3C(C2=O)C2C=CC3C23CC3)c1 (centres undefined)	none (no result: Pf growth 96h)
C=CCOc1ccc(/C=N/NC(=O)C(=O)Nc2ccccn2)cc1OC	Pf growth 96h 4.1µM
COc1ccc(/C=N\NC(=O)c2ccccc2F)cc1COc1ccc(F)cc1F	HCV inh inconclusive, HCMV inh -80.2, Pf growth 96h inconclusive, Pf growth 48h inconclusive
COC(=O)c1ccccc1NC(=O)c1nn(C)c2c1COc1ccccc1-2	none (no result: HCV inh, Pf growth 96h, Pf growth 48h)
Cc1ccc(-n2c(C)cc(/C=N/NC(=O)CC3(C)OCCO3)c2C)cc1	HCMV inh inconclusive, Pf growth 96h inconclusive, Pf growth 48h 13µM
O=C(NCCc1ccccc1Cl)c1ccc2c(c1)nc1n2CCOC1	none (no result: HCV inh, Pf growth 96h, Pf growth 48h)
COC(=O)c1cccc(C23CC4(C2)[C@H](CN(Cc2ccc(-c5ccccc5)cc2)[C@@H]4c2ccccc2)C3c2ccc(Cl)nc2)c1 (some centres undefined)	Pf growth 96h inconclusive, Pf growth 48h inconclusive
N/C(=N\OC(=O)C12CC3CC(CC(C3)C1)C2)c1ccccc1	HCV inh 5µM, Pf growth 48h inconclusive
CC1CCCCN1CCNC(=O)C1CCN(S(=O)(=O)c2cccc3cccnc23)CC1 (centres undefined)	Pf growth 96h 4.7µM, Pf growth 48h inconclusive
CCOC(=O)c1ccoc1CN1CCN(S(=O)(=O)c2ccc(C)c(C)c2)CC1	HCV inh inconclusive, HCMV inh -63 (no result: Pf growth 96h, Pf growth 48h)
COc1ccc(-c2nc3ccccc3n2Cc2ccc(Cl)cc2)cc1	none (no result: HCV inh, Pf growth 96h, Pf growth 48h)
Cc1ccc(C(C)C)c(OCC(=O)N2CCC(c3nc4ccccc4o3)CC2)c1	none (no result: HCV inh, Pf growth 96h, Pf growth 48h)
Oc1ccccc1/C=N/Nc1nc2ccccc2o1	HCV inh inconclusive, HCMV inh active, Pf growth 96h 2.08µM, Pf growth 48h 2.62µM
COc1ccc([C@]23Cc4ccccc4C(O2)C2=C(O3)C(=O)c3ccccc3C2=O)cc1	Pf growth 48h 1.51µM (no result: HCV inh, HCMV inh)
COc1cc(Br)cc(C2C3=C(CCCC3=O)N(c3ccc(F)cc3)C3=C2C(=O)CCC3)c1O	HCV inh inconclusive, Pf growth 96h inconclusive, Pf growth 48h 5.2µM
Cc1cc(NS(=O)(=O)c2ccc(NC(=O)COc3ccc(Cl)cc3)cc2)nc(C)n1	none (no result: HCV inh, Pf growth 96h, Pf growth 48h)
CC(C)c1ccc(NC(=O)N[C@H]2CC[C@@]34CCCN3C(=O)CCC[C@H]4[C@H]2C)cc1	none (no result: HCV inh, Pf growth 96h, Pf growth 48h)
CN(c1ccc(OCC(=O)N2CCC(C(N)=O)CC2)cc1)S(=O)(=O)c1cccs1	Pf growth 96h inconclusive (no result: Pf growth 48h)
CC(C)c1ccccc1OCC(=O)Nc1cc(S(=O)(=O)N2CCOCC2)ccc1N1CCCC1	HCV inh inconclusive, HCMV inh inconclusive, Pf growth 96h inconclusive, Pf growth 48h 5.2µM
COc1cc(/C=C2\SC(=O)N(Cc3ccc(Cl)cc3)C2=O)cc([N+](=O)[O-])c1O	Pf growth 48h inconclusive
CCOC(=O)c1cc(-c2ccccc2)sc1NC(=O)C(C)OC(=O)c1cccnc1Cl (centres undefined)	Pf growth 96h 9.3µM
CCOC(=O)c1c(/N=C/c2cccc(C)c2O)sc2c1CCN(C)C2	Pf growth 96h 1.7µM, Pf growth 48h inconclusive (no result: HCMV inh)
CCCCNC(=O)C1(C)CCCCN1Cc1ccccc1-c1ccccc1 (centres undefined)	none (no result: HCV inh, Pf growth 96h, Pf growth 48h)
COc1ccc(OC)c(C2c3[nH]c4ccccc4c3C[C@H]3C(=O)N(C4CC4)CC(=O)N23)c1 (some centres undefined)	Pf growth 96h inconclusive, Pf growth 48h inconclusive
C=C1C[C@H]2[C@@H]3C=C(C)C4=CC(=O)CC[C@]4(C)[C@H]3CC[C@]2(C)[C@@]1(OC(C)=O)C(C)=O	HCV inh inconclusive, Pf growth 96h inconclusive, Pf growth 48h 9.28µM
COC(=O)/C(=N/Nc1ccccc1)N1CCCc2ccccc21	HCV inh inconclusive, Pf growth 96h 10µM
CC1(C)O[C@@H]2C[C@H]3[C@@H]4CCC5=CC(=O)C=C[C@]5(C)[C@H]4C(O)C[C@]3(C)[C@]2(C(=O)CO)O1 (some centres undefined)	Pf growth 48h inconclusive (no result: HCV inh, HCMV inh)
Cc1cccc(OCCn2c(SCC(N)=O)nc3ccccc32)c1	none (no result: HCV inh, Pf growth 96h, Pf growth 48h)
C=CCOC(=O)C(C#N)c1nc2ccccc2nc1N1CCN(c2ccccc2OCC)CC1 (centres undefined)	Pf growth 96h 9.28µM, Pf growth 48h 9.28µM
CC(=O)C1(O)CCC2C3CC(C)C4=CC(=O)CCC4(C)C3CCC21C (centres undefined)	none (no result: HCV inh, Pf growth 96h, Pf growth 48h)
CCOc1ccc(NC(=O)CN2CCN(c3ccccc3C)CC2)cc1S(=O)(=O)N1CCCC1	HCV inh inconclusive, Pf growth 48h inconclusive
CCCCOC(=O)c1ccc(NC(=O)CC2NCCNC2=O)cc1 (centres undefined)	none (no result: HCV inh, Pf growth 96h, Pf growth 48h)
O=C(Cn1c(C(F)(F)F)nc2ccccc21)OCC(=O)c1c[nH]c2ccccc12	Pf growth 96h 4.15µM, Pf growth 48h 11.7µM
